# Laboratory results from the supplement of paper PMC11634586.
# Unmarked numbers belong to inactive results.
# Test system: NCI-H1688
# Assay: inhibition of cell viability relative to untreated control (fraction); higher = stronger growth inhibition, active = 0.5 or more
# Settings: 30 µM; 24 h
# In short: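 Viability of NCI-H1688 small cell lung cancer cells was assessed with Cell Counting Kit-8 by absorbance at 450 nm, in triplicate, after a 24 h exposure to a natural compound library (TargetMol) at 30 µM at 37°C and 5% CO2. The cells had been seeded at 3 × 10^3 cells/well in 96-well plates 24 h before treatment. Inhibition of cell viability is reported as a fraction, derived from viability normalised against untreated cells.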
row,SMILES,inhibition of cell viability
1,COc1cc(OC)c2ccc(=O)oc2c1 [Citropten],-0.00623
2,O=c1oc2ccccc2c(O)c1Cc1c(O)c2ccccc2oc1=O [Dicumarol],0.308
3,O=c1c(O)c(-c2ccc(O)cc2)oc2cc(O)cc(O)c12 [Kaempferol],-0.00334
4,CC(C)CCC[C@@H](C)[C@H]1CC[C@H]2[C@@H]3CC=C4C[C@@H](O)CC[C@]4(C)[C@H]3CC[C@]12C [Cholesterol],-0.0392
5,OC[C@H]1O[C@@H](OCCc2ccc(O)cc2)[C@H](O)[C@@H](O)[C@@H]1O [Salidroside],-0.0108
6,C[C@H]1CC[C@@]2(OC1)O[C@H]1C[C@H]3[C@@H]4CC[C@@H]5C[C@@H](O)CC[C@]5(C)[C@H]4CC[C@]3(C)[C@H]1[C@@H]2C [Sarsasapogenin],-0.0422
7,O=c1oc2c(O)c(O)cc3c(=O)oc4c(O)c(O)cc1c4c23 [Ellagic acid],-0.099
8,O=C(O)c1cc(=O)[nH]c(=O)[nH]1 [Orotic acid],-0.0262
9,COc1ccc([C@@H]2CC(=O)c3c(O)cc(O)cc3O2)cc1O [Hesperetin],-0.0748
10,O=Cc1ccc(O)c(O)c1 [Protocatechualdehyde],0.314
11,C=CC1=C(C)c2cc3[nH]c(cc4nc(cc5[nH]c(cc1n2)c(C)c5CCC(=O)O)C(CCC(=O)O)=C4C)c(C)c3C=C [Protoporphyrin IX],0.863 (active)
12,COc1cc(CO)ccc1O [Vanillyl Alcohol],-0.235
13,CC[C@H](/C=C/[C@@H](C)[C@H]1CC[C@H]2[C@@H]3CC=C4C[C@@H](O)CC[C@]4(C)[C@H]3CC[C@]12C)C(C)C [Stigmasterol],-0.0217
14,C=C[C@H]1[C@H](O[C@@H]2O[C@H](CO)[C@@H](O)[C@H](O)[C@H]2O)OC=C2C(=O)OCC[C@]21O [Swertiamarin],-0.0605
15,OCc1ccc(O[C@@H]2O[C@H](CO)[C@@H](O)[C@H](O)[C@H]2O)cc1 [Gastrodin],-0.283
16,CC[C@H](C)[C@H](N)C(=O)O [isoleucine],-0.178
17,COC(=O)c1ccc(O)c(OC)c1 [Methyl Vanillate],-0.221
18,COc1c2ccoc2cc2oc(=O)ccc12 [Bergapten],0.298
19,CC(C)(O)CC[C@@H](O)[C@](C)(O)[C@H]1CC[C@@]2(O)C3=CC(=O)[C@@H]4C[C@@H](O)[C@@H](O)C[C@]4(C)[C@H]3CC[C@]12C [Ecdysterone],-0.0294
20,COc1ccc2ccc(=O)oc2c1CC=C(C)C [Osthole],0.166
